Results published in PubChem BioAssay (Tox21).
Inconclusive results are not listed. Entries that show only a call come without a potency. Some structures have more than one record in an assay (separate samples or runs), and their calls can disagree. Calls of active or inactive are those of the source. The call rests on the fitted dose curve; in most records, active means well fitted cell-killing curve with a large enough effect in the repeat runs; inconclusive means weak or mixed curves, or effect the other way; inactive means no such curve, though single readings can be large or run the other way.

Test: qHTS assay to identify small molecule antagonists of the thyroid receptor (TR) signaling pathway - cell viability counter screen (AID 743064); further: nearly all actives have a fitted effect of over 50% in size
Details: GH3.TRE-Luc viability, CellTiter-Fluor, 24 h; series mostly up to 70.3 µM
Source text: National Center for Advancing Translational Sciences [NCATS]
NIH Chemical Genomics Center [NCGC]
U.S. Environmental Protection Agency [EPA]
National Institutes of Environmental Health Sciences [NIEHS]
National Toxicology Program [NTP]
U.S. Food and Drug Administration [FDA]
Thyroid receptor (TR), a nuclear hormone receptor, plays an important role in development, proliferation, differentiation, metabolism, brain function, and cardiovascular system. […] To profile the Tox21 10K compound library in TR signaling, a cell-based GH3-TRE-Luc assay (GH3.TRE-Luc cell line, developed by the laboratory of Dr. Albertinka J. Murk, Wageningen University) was used to measure the inhibition of TR. GH3 (rat pituitary tumor) cells stably expressing a TR activity sensor consisting of two TR response elements and a luciferase reporter gene. The cytotoxicity of the Tox21 compound library against the GH3.TRE-Luc cell line was tested in parallel by measuring the cell viability using CellTiter-Fluor assay (Promega, Madison, WI) in the same wells.
Tox21 Assay Protocol Summary:
GH3.TRE-Luc cells were dispensed at 1500 cells/4 uL/well into 1536-well white solid bottom plates using a Multidrop Combi dispenser (Thermo Fisher Scientific Inc., Waltham, MA). After the assay plates were incubated at 37 C for 4 hours, 23 nL of library compound or DMSO controls was transferred to the assay plates by a pintool station (Kalypsys, San Diego, CA), followed by addition of 1 ul of T3 (1 nM, final concentration in the wells) to stimulate TR transactivation. The assay plates were incubated at 37 C for 23.5 h, and then 1 uL of CellTiter-Fluor reagent (Promega, Madision, WI) of measuring cytotoxicity was added to each well using a Bioraptr Flying Reagent Dispenser (FRD) workstation (Beckman Coulter, Indianapolis, IN, USA). The plates were incubated at 37C and 5% CO2 for additional 30 min, and fluorescence intensity was measured by a ViewLux plate reader (PerkinElmer, Shelton, CT).
Potency means the concentration at half of the fitted maximal effect.

Compound	Potency
C=CCOc1ccccc1OCC(O)CNC(C)C (stereo not given)	inactive
O=C1C(O)=C(O)C(=O)C(O)=C1O	inactive
C=C(C)C(=O)OCCOCC	inactive
CC(C)(C)Cl	inactive
COCC(C)OC(C)=O (stereo not given)	inactive
CC(=O)[O][Al]	inactive
CCCCCCCCCc1ccc(OCCOCCO)cc1	18.8 µM (active) and inactive
CCCCO	inactive
CN(C)CCN(Cc1ccc(Cl)cc1)c1ccccn1	11.4 µM (active)
O=P(O)(OCc1ccccc1)OCc1ccccc1	inactive
Cc1[nH]c(C)c(Cl)c(=O)c1Cl	inactive
COc1cc2nc(N(C)CCCNC(=O)C3CCCO3)nc(N)c2cc1OC (stereo not given)	inactive
CCO[C@H](Cc1ccc(OCCc2ccc(OS(C)(=O)=O)cc2)cc1)C(=O)O	inactive
O=C1CCC(=O)O1	inactive
C#Cc1cccc(Nc2ncnc3cc(OCCOC)c(OCCOC)cc23)c1	inactive
CN1CCC(N(Cc2cccs2)c2ccccc2)CC1	11.9 µM (active)
CC1=CC=C(C(C)C)CC1	inactive
C/C=C/C=C/CO	inactive
CCC(C)O (stereo not given)	inactive
CCCCC	inactive

Compound	Potency
CCCOC(C(=O)OC1CCN(C)CC1)(c1ccccc1)c1ccccc1	18.8 µM (active)
CC(C)(O)c1ccc(CNC(=O)c2cccnc2Oc2ccc(F)cc2)cc1	inactive
Cc1cc(C(=O)O)ccc1[N+](=O)[O-]	inactive
CN(C)c1ccc(CCO)cc1	inactive
CC/C=C\CCOC(=O)CC	inactive
CNCCCCOc1ccccc1Cc1ccccc1	11.9 µM (active)
Cc1oc2c(NC(=O)c3c(Cl)cccc3Cl)cccc2c1C(C)(C)O	24.3 µM (active)
CCCCCCCCO[C@@H]1O[C@H](CO)[C@@H](O)[C@H](O)[C@H]1O	inactive
CCC(C)c1cc(C(C)(C)C)c(O)c(C(C)(C)C)c1 (stereo not given)	inactive
c1ccc(CNCCNCc2ccccc2)cc1	inactive
NCC(=O)O	inactive
COc1cccc(N(C)C(=S)Oc2ccc3c(c2)CCCC3)n1	inactive
C[C@H]1C[C@H]2[C@@H]3CCC4=CC(=O)C=C[C@]4(C)[C@@]3(Cl)[C@@H](O)C[C@]2(C)[C@@]1(O)C(=O)CO	inactive
C=C(C)C(=O)OCCO	inactive
CCOc1ccc(N)c([N+](=O)[O-])c1	inactive
CCC(CC)Nc1ccc(C)c(C)c1	inactive
C=CCOC(=O)CCC1CCCCC1	inactive
O=C(O)C1(C(=O)Nc2ccc(Cl)cc2Cl)CC1	inactive
O=C(O)c1ccccc1Cl	inactive
CCCNCC(O)COc1ccccc1C(=O)CCc1ccccc1 (stereo not given)	29.8 µM (active)
